Only some compounds are listed: those with a hit (about 0.9% of all), similar ones and a draw of the others.
PPARg SRC2 recr – agonists of SRC-2 recruitment by human PPARgamma. AID 1032. PPARgamma LBD-SRC-2 recruitment, biochemical. hit rate 0.34% among 200,000. P37231. activation, % at 8 µM; in the data active = activation above about 22%;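 also: 0% = vehicle and 100% = reference agonist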
Target sequence (P37231 whole entry, looked up, the tested form may be a part): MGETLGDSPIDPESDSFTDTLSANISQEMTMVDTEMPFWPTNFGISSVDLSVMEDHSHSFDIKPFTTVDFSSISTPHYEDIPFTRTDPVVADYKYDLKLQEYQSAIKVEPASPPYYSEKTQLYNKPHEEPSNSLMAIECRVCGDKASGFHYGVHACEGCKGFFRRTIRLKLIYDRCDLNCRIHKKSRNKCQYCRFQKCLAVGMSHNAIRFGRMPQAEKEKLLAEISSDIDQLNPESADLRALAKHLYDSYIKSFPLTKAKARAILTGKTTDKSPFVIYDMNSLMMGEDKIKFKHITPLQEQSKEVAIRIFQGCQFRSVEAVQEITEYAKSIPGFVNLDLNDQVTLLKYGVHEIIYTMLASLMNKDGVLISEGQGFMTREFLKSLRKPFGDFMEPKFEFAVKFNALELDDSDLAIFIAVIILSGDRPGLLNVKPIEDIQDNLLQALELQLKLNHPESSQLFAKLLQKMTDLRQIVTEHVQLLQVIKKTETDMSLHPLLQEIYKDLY
PPARg SRC3 recr – promotes SRC-3 coactivator recruitment by human PPARgamma. P37231. biochemical PPARgamma/SRC-3 coactivator recruitment assay. activation, % at 8 µM. hit rate 0.26% among 200,000. AID 731; in the data active = activation above about 23%;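 also: 0% = DMSO and 100% = reference agonist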
SRC3 TRFRET art – flags TR-FRET format artefacts in PPARgamma SRC-3 recruitment agonist screen | TR-FRET artefact counter-screen, PPARgamma/SRC-3 format; hits give high values | hit rate 0.39% among 99,000 | TR-FRET ratio at 8 µM
SRC2 TRFRET art – TR-FRET artefact, counter-screen to PPARgamma/SRC-2 agonist assay; AID 1049; TR-FRET ratio at 8 µM; hits give high values; hit rate 0.4% among 200,000
SRC1 TRFRET art – counter-screen for PPARgamma SRC-1 recruitment agonists: TR-FRET artefact | TR-FRET detection artefact counter-screen, emission ratio; hits give high values | TR-FRET ratio at 8 µM | hit rate 0.34% among 99,000; in the data active = TR-FRET ratio above about 2300
PPARg SRC-1 ag – PPARgamma-driven SRC-1 recruitment agonism. P37231. PPARgamma-SRC-1 coactivator recruitment biochemical assay. activation, % at 8 µM. hit rate 0.41% among 200,000; in the data active = activation above about 19%;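 also: 0% = DMSO and 100% = reference agonist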
* hit, by the source's call. Rule as the data show it, unless noted: active = TR-FRET ratio above about 2000; inactive = the rest.

For Cc1[nH]c2ccccc2c1-c1nc(-c2ccc(Cl)cc2)nnc1-c1ccccc1 the results were PPARg SRC2 recr 16, PPARg SRC3 recr 2, SRC3 TRFRET art 1576, SRC2 TRFRET art 1527, SRC1 TRFRET art 2100 and PPARg SRC-1 ag 8.
Screening N#Cc1c2c(c(-c3ccccc3Cl)[nH]c1=S)CCCC2 returned PPARg SRC2 recr 44*, PPARg SRC3 recr 21, SRC3 TRFRET art 2745*, SRC2 TRFRET art 2762*, SRC1 TRFRET art 3189* and PPARg SRC-1 ag 40*.
Screening Cc1nnc(NC(=O)c2cccc(S(=O)(=O)N3CCc4ccccc43)c2)s1 returned PPARg SRC2 recr 9, PPARg SRC3 recr 11, SRC2 TRFRET art 1519 and PPARg SRC-1 ag 8.
Screening CCC(=O)Nc1ccc(C(=O)N/N=C/c2ccc([N+](=O)[O-])cc2)cc1 returned PPARg SRC2 recr 4, PPARg SRC3 recr 7, SRC3 TRFRET art 1554, SRC2 TRFRET art 1712, SRC1 TRFRET art 2345* and PPARg SRC-1 ag 11.
Cc1ccc2nc(N3C(=O)C(O)=C(C(=O)c4ccco4)C3c3cccs3)sc2c1 (stereo not given) was read as PPARg SRC2 recr 47*, PPARg SRC3 recr 64*, SRC2 TRFRET art 2260* and PPARg SRC-1 ag 38*.
O=C(CC1C(=O)N(c2ccccc2)C(=O)N1C1CCCCC1)Nc1ccccc1 (stereo not given) was read as PPARg SRC2 recr -1, PPARg SRC3 recr 5, SRC2 TRFRET art 1412 and PPARg SRC-1 ag 0.
Cc1csc(NC(=O)CSc2nnc(NC(=O)C3CC(=O)N(c4ccccc4)C3)s2)n1 (stereo not given) was read as PPARg SRC2 recr 15, PPARg SRC3 recr 6, SRC3 TRFRET art 1413, SRC2 TRFRET art 1627, SRC1 TRFRET art 2325* and PPARg SRC-1 ag 2.
Screening COC(=O)c1ccc(C(=O)OC)c(NC(=O)C(C)(C)C)c1 returned PPARg SRC2 recr 9, PPARg SRC3 recr 0, SRC3 TRFRET art 1496, SRC2 TRFRET art 1765, SRC1 TRFRET art 3181* and PPARg SRC-1 ag 46*.
For N#CC1=C(N)OC2=C(CCC/C2=C/c2ccoc2)C1c1ccoc1 (stereo not given) the results were PPARg SRC2 recr 18, PPARg SRC3 recr 31*, SRC2 TRFRET art 1567 and PPARg SRC-1 ag 15.
CC(=O)c1c(C)[n+]([O-])c2ccc3c(non3O)c12 was read as PPARg SRC2 recr 7, PPARg SRC3 recr -1, SRC3 TRFRET art 1809, SRC2 TRFRET art 1981*, SRC1 TRFRET art 1946 and PPARg SRC-1 ag 7.
`COc1ccc(CSCC(=O)N/N=C/c2ccc(OCC(=O)NCc3ccco3)cc2)cc1` gave PPARg SRC2 recr -1, PPARg SRC3 recr 5, SRC2 TRFRET art 1647 and PPARg SRC-1 ag 7.
`Cc1c(C(=O)Nc2nccs2)sc2nc(-c3cccs3)cc(C(F)(F)F)c12` gave PPARg SRC2 recr 15, PPARg SRC3 recr 7, SRC2 TRFRET art 2020* and PPARg SRC-1 ag 5.
For CCOc1ccc2nc(-c3cc(NC(C)=O)ccc3O)sc2c1 the results were PPARg SRC2 recr 2, PPARg SRC3 recr 1, SRC3 TRFRET art 1635, SRC2 TRFRET art 1564, SRC1 TRFRET art 1772 and PPARg SRC-1 ag 6.
CC(C)(C)c1ccc(S(=O)(=O)N2CCC(CO)(CC3CCCCO3)CC2)cc1 (stereo not given) was read as PPARg SRC2 recr 4, PPARg SRC3 recr 0, SRC3 TRFRET art 1235, SRC2 TRFRET art 1434, SRC1 TRFRET art 1620 and PPARg SRC-1 ag 2.
For COc1ccc(OCC(=O)NC(=S)Nc2ccc3c4c(cccc24)CC3)cc1 the results were PPARg SRC2 recr 3, PPARg SRC3 recr 13, SRC3 TRFRET art 2132*, SRC2 TRFRET art 1730, SRC1 TRFRET art 2059 and PPARg SRC-1 ag 8.
Screening COc1cc2c(cc1NC(=O)CSc1nnc(Cc3cccs3)n1C)oc1ccccc12 returned PPARg SRC2 recr 2, PPARg SRC3 recr -11, SRC2 TRFRET art 1490 and PPARg SRC-1 ag 5.
Screening COc1ccc(-c2noc(Cc3cccs3)n2)cc1 returned PPARg SRC2 recr 2, PPARg SRC3 recr 4, SRC2 TRFRET art 1628 and PPARg SRC-1 ag 1.
COc1ccccc1C(=O)Nc1cccc(-c2cn3ccsc3n2)c1 was read as PPARg SRC2 recr 6, PPARg SRC3 recr 28*, SRC2 TRFRET art 1580 and PPARg SRC-1 ag 3.
Screening CCN(CC)c1ccc2cc(-c3nc4ccccc4[nH]3)c(=O)oc2c1 returned PPARg SRC2 recr 5, PPARg SRC3 recr 9, SRC2 TRFRET art 1621 and PPARg SRC-1 ag 26*.
`C=CCOc1cccc(C2C(C(=O)c3ccc(C)o3)=C(O)C(=O)N2Cc2ccncc2)c1` (stereo not given) gave PPARg SRC2 recr 16, PPARg SRC3 recr 23, SRC2 TRFRET art 2037* and PPARg SRC-1 ag 13.
`O=C(Cc1csc(Nc2nc(=S)[nH]c3ccccc23)n1)N1CCN(c2cccc(C(F)(F)F)c2)CC1` gave PPARg SRC2 recr 17, PPARg SRC3 recr 9, SRC3 TRFRET art 1705, SRC2 TRFRET art 1759, SRC1 TRFRET art 2065 and PPARg SRC-1 ag 10.
`COc1ccc(-c2[nH]c3ccccc3c2SCCNC(=O)c2ccccc2)cc1` gave PPARg SRC2 recr 24*, PPARg SRC3 recr 4, SRC3 TRFRET art 2781*, SRC2 TRFRET art 1807, SRC1 TRFRET art 2021 and PPARg SRC-1 ag 8.
For CCOC(=O)C1=NN(c2ccc(C)cc2)CC1C(=O)OC (stereo not given) the results were PPARg SRC2 recr 2, PPARg SRC3 recr 1, SRC3 TRFRET art 1556, SRC2 TRFRET art 1521, SRC1 TRFRET art 1614 and PPARg SRC-1 ag -2.
Screening Cc1cccc2sc(NC(=O)C3c4ccccc4Oc4ccccc43)nc12 returned PPARg SRC2 recr -2, PPARg SRC3 recr 9, SRC2 TRFRET art 1703 and PPARg SRC-1 ag 1.
Screening CC(=O)CCc1ccc(OC(=O)c2cccnc2)cc1 returned PPARg SRC2 recr 26*, PPARg SRC3 recr 1, SRC2 TRFRET art 1983* and PPARg SRC-1 ag 4.
`Cc1ccc(OCC(=O)NNC(=O)C(=O)NC(C)(C)C)cc1` gave PPARg SRC2 recr 7, PPARg SRC3 recr 7, SRC3 TRFRET art 1508, SRC2 TRFRET art 1515, SRC1 TRFRET art 2454* and PPARg SRC-1 ag 21*.
c1ccc(-n2ncc3c2ncn2nc(-c4ccco4)nc32)cc1 was read as PPARg SRC2 recr 47*, PPARg SRC3 recr 15, SRC2 TRFRET art 2763* and PPARg SRC-1 ag 12.
Screening CNC(=S)N1N=C(c2ccc(C)cc2)CC1c1ccc(Br)cc1 (stereo not given) returned PPARg SRC2 recr 6, PPARg SRC3 recr 2, SRC2 TRFRET art 2002* and PPARg SRC-1 ag 4.
COc1ccc(CNC(=O)CN(C2CCCCC2)S(C)(=O)=O)cc1 was read as PPARg SRC2 recr 1, PPARg SRC3 recr 1, SRC3 TRFRET art 1656, SRC2 TRFRET art 1581, SRC1 TRFRET art 1867 and PPARg SRC-1 ag 7.

Screens: PubChem BioAssay, The Scripps Research Institute Molecular Screening Center
